According to the supplement of paper PMC8728848:
Only a selection was taken, and the strongest signals are over-represented in it overall.

Experiments:
Assay in all cases: glycan array binding signal (z-score within array); higher = stronger binding
Conditions in all cases: glycan notation: IUPAC condensed, linker removed
[1] = molecular target: Fuc(a1-2)Gal(b1-3)[Fuc(a1-4)]GlcNAc(b1-3)[Gal(b1-4)GlcNAc(b1-6)]Gal(b1-4)Glc
In short: (§1)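 Negative Z-scores can be read as non-binding. The Z-score is calculated within each array and then averaged across arrays of one protein sequence at different concentrations or buffers and across linkers. Arrays, 3228 in all, were curated from the Consortium for Functional Glycomics database and kept only where the protein sequence was available.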

Fuc(a1-2)Gal(b1-4)Glc6S = molecular target: Fuc(a1-2)Gal(b1-4)Glc6S
In short: as §1

[2] = molecular target: Fuc(a1-2)Gal(b1-4)GlcNAc(b1-3)Gal(b1-4)GlcNAc(b1-2)Man(a1-3)[Fuc(a1-2)Gal(b1-4)GlcNAc(b1-3)Gal(b1-4)GlcNAc(b1-2)Man(a1-6)]Man(b1-4)GlcNAc(b1-4)GlcNAc
In short: as §1

[3] = molecular target: Fuc(a1-2)Gal(b1-4)[Fuc(a1-3)]GlcNAc(b1-2)Man(a1-3)[Fuc(a1-2)Gal(b1-4)[Fuc(a1-3)]GlcNAc(b1-2)Man(a1-6)]Man(b1-4)GlcNAc(b1-4)[Fuc(a1-6)]GlcNAc
In short: as §1

[4] = molecular target: Fuc(a1-2)Gal6S(b1-3)GlcNAc6S
In short: as §1

[5] = molecular target: Fuc(a1-2)Gal6S(b1-4)Glc6S
In short: as §1

[6] = molecular target: Fuc(a1-2)[Gal(a1-3)]Gal(b1-3)GlcNAc(b1-2)Man(a1-3)[Fuc(a1-2)[Gal(a1-3)]Gal(b1-3)GlcNAc(b1-2)Man(a1-6)]Man(b1-4)GlcNAc(b1-4)[Fuc(a1-6)]GlcNAc
In short: as §1

[7] = molecular target: Fuc(a1-2)[Gal(a1-3)]Gal(b1-4)GlcNAc(b1-3)GalNAc
In short: as §1

[8] = molecular target: Fuc(a1-2)[GalNAc(a1-3)]Gal(b1-4)[Fuc(a1-3)]GlcNAc
In short: as §1

[9] = molecular target: Fuc(a1-3)[Gal(b1-4)]GlcNAc(b1-2)Man(a1-3)[Fuc(a1-3)[Gal(b1-4)]GlcNAc(b1-2)Man(a1-6)]Man(b1-4)GlcNAc(b1-4)GlcNAc
In short: as §1

[10] = molecular target: Fuc(a1-3)[Gal(b1-4)]GlcNAc(b1-6)[Neu5Ac(a2-3)Gal(b1-3)]GalNAc
In short: as §1

Gal(a1-2)Gal = molecular target: Gal(a1-2)Gal
In short: as §1

[11] = molecular target: Gal(a1-3)Gal(b1-3)GlcNAc(b1-2)Man(a1-3)[Gal(a1-3)Gal(b1-3)GlcNAc(b1-2)Man(a1-6)]Man(b1-4)GlcNAc(b1-4)GlcNAc
In short: as §1

Gal(b1-3)Gal(b1-4)GlcNAc = molecular target: Gal(b1-3)Gal(b1-4)GlcNAc
In short: as §1

[12] = molecular target: Gal(b1-3)[Fuc(a1-4)]GlcNAc
In short: as §1

[13] = molecular target: Gal(b1-3)[Neu5Ac(a2-6)]GlcNAc
In short: as §1

[14] = molecular target: Gal(b1-3)[Neu5Ac(b2-6)]GlcNAc
In short: as §1

[15] = molecular target: Gal(b1-4)GlcNAc(b1-2)Man(a1-3)[Gal(b1-4)GlcNAc(b1-2)Man(a1-6)]Man(b1-4)GlcNAc(b1-4)GlcNAc
In short: as §1

[16] = molecular target: Gal(b1-4)GlcNAc(b1-2)Man(a1-3)[Gal(b1-4)GlcNAc(b1-2)Man(a1-6)]Man(b1-4)GlcNAc(b1-4)[Fuc(a1-6)]GlcNAc
In short: as §1

[17] = molecular target: Gal(b1-4)GlcNAc(b1-2)Man(a1-3)[Man(a1-6)]Man(b1-4)GlcNAc(b1-4)GlcNAc
In short: as §1

Gal3S(b1-4)GlcNAc6S = molecular target: Gal3S(b1-4)GlcNAc6S
In short: as §1

Gal3S4S(b1-4)GlcNAc = molecular target: Gal3S4S(b1-4)GlcNAc
In short: as §1

[18] = molecular target: GalNAc3S(b1-4)[Fuc(a1-3)]GlcNAc
In short: as §1

Glc(a1-6)Glc(a1-6)Glc = molecular target: Glc(a1-6)Glc(a1-6)Glc
In short: as §1

[19] = molecular target: GlcNAc(b1-2)[GlcNAc(b1-4)]Man(a1-3)[GlcNAc(b1-2)Man(a1-6)]Man(b1-4)GlcNAc(b1-4)GlcNAc
In short: as §1

[20] = molecular target: GlcNAc(b1-3)Gal(b1-4)GlcNAc(b1-3)Gal(b1-4)GlcNAc(b1-3)GalNAc
In short: as §1

[21] = molecular target: Man(a1-2)Man(a1-2)Man(a1-3)Man
In short: as §1

[22] = molecular target: Man(a1-2)Man(a1-2)Man(a1-3)[Man(a1-2)Man(a1-3)[Man(a1-2)Man(a1-6)]Man(a1-6)]Man(b1-4)GlcNAc(b1-4)GlcNAc
In short: as §1

[23] = molecular target: Man(a1-2)Man(a1-2)Man(a1-3)[Man(a1-2)Man(a1-6)[Man(a1-3)]Man(a1-6)]Man(b1-4)GlcNAc(b1-4)GlcNAc
In short: as §1

[24] = molecular target: Man(a1-2)Man(a1-3)[Man(a1-3)[Man(a1-6)]Man(a1-6)]Man(b1-4)GlcNAc(b1-4)GlcNAc
In short: as §1

[25] = molecular target: Man(a1-2)Man(a1-3)[Man(a1-6)]Man(a1-6)[Man(a1-2)Man(a1-3)]Man(b1-4)GlcNAc(b1-4)GlcNAc
In short: as §1

[26] = molecular target: Man(a1-2)Man(a1-6)[Man(a1-3)]Man(a1-6)[Man(a1-2)Man(a1-2)Man(a1-3)]Man(b1-4)GlcNAc(b1-4)GlcNAc
In short: as §1

[27] = molecular target: Man(a1-3)[Man(a1-6)]Man(a1-6)[Man(a1-2)Man(a1-3)]Man(b1-4)GlcNAc(b1-4)GlcNAc
In short: as §1

[28] = molecular target: Man(a1-3)[Man(a1-6)]Man(a1-6)[Man(a1-3)]Man(b1-4)GlcNAc(b1-4)GlcNAc
In short: as §1

[29] = molecular target: Man(a1-3)[Man(a1-6)]Man(b1-4)GlcNAc(b1-4)GlcNAc
In short: as §1

[30] = molecular target: Neu5Ac(a2-3)Gal(b1-4)GlcNAc(b1-2)Man(a1-3)[GlcNAc(b1-4)][Neu5Ac(a2-3)Gal(b1-4)GlcNAc(b1-2)Man(a1-6)]Man(b1-4)GlcNAc(b1-4)GlcNAc
In short: as §1

[31] = molecular target: Neu5Ac(a2-3)Gal(b1-4)GlcNAc(b1-3)[Neu5Ac(a2-3)Gal(b1-4)GlcNAc(b1-6)]GalNAc
In short: as §1

[32] = molecular target: Neu5Ac(a2-3)Gal(b1-4)[Fuc(a1-3)]GlcNAc(b1-6)[Gal(b1-3)]GalNAc
In short: as §1

[33] = molecular target: Neu5Ac(a2-3)Gal6S(b1-4)GlcNAc
In short: as §1

[34] = molecular target: Neu5Ac(a2-3)[GalNAc(b1-4)]Gal(b1-4)GlcNAc
In short: as §1

[35] = molecular target: Neu5Ac(a2-6)Gal(b1-4)GlcNAc
In short: as §1

[36] = molecular target: Neu5Ac(a2-6)Gal(b1-4)GlcNAc(b1-3)Gal(b1-4)GlcNAc(b1-2)Man(a1-3)[Neu5Ac(a2-6)Gal(b1-4)GlcNAc(b1-3)Gal(b1-4)GlcNAc(b1-2)Man(a1-6)]GalNAc
In short: as §1

[37] = molecular target: Neu5Ac(a2-6)Gal(b1-4)GlcNAc(b1-6)[Gal(b1-3)GlcNAc(b1-3)]Gal(b1-4)Glc
In short: as §1

[38] = molecular target: Neu5Ac(a2-8)Neu5Ac(a2-3)[Gal(b1-3)GalNAc(b1-4)]Gal(b1-4)Glc
In short: as §1

[39] = molecular target: Neu5Ac(a2-8)Neu5Ac(a2-8)Neu5Ac(a2-8)Neu5Ac(a2-3)[GalNAc(b1-4)]Gal(b1-4)Glc
In short: as §1

[40] = molecular target: Neu5Gc(a2-3)Gal(b1-4)GlcNAc(b1-3)Gal(b1-4)GlcNAc(b1-2)Man(a1-3)[Neu5Gc(a2-3)Gal(b1-4)GlcNAc(b1-3)Gal(b1-4)GlcNAc(b1-2)Man(a1-6)]Man(b1-4)GlcNAc(b1-4)GlcNAc
In short: as §1

[41] = molecular target: Neu5Gc(a2-3)Gal(b1-4)[Fuc(a1-3)]GlcNAc
In short: as §1

[42] = molecular target: Neu5Gc(a2-8)Neu5Gc(a2-3)Gal(b1-4)GlcNAc
In short: as §1

B1: Nictaba (Nicotiana tabacum), Q94EW1 (protein)
chain: MQGQWIAARDLSITWVDNPQYWTWKTVDPNIEVAELRRVAWLDIYGKIETKNLIRKTSYAVYLVFKLTDNPRELERATASLRFVNEVAEGAGIEGTTVFISKKKKLPGELGRFPHLRSDGWLEIKLGEFFNNLGEDGEVEMRLMEINDKTWKSGIIVKGFDIRPN
- glycan array binding signal (z-score) [1]: -0.29
- glycan array binding signal (z-score) (Fuc(a1-2)Gal(b1-4)Glc6S): -0.254
- glycan array binding signal (z-score) [2]: 3.54
- glycan array binding signal (z-score) [3]: 5.19
- glycan array binding signal (z-score) [4]: -0.381
- glycan array binding signal (z-score) [5]: -0.234
- glycan array binding signal (z-score) [6]: -0.187
- glycan array binding signal (z-score) [7]: -0.273
- glycan array binding signal (z-score) [8]: -0.307
- glycan array binding signal (z-score) [9]: 5.57
- glycan array binding signal (z-score) [10]: -0.295
- glycan array binding signal (z-score) (Gal(a1-2)Gal): -0.289
- glycan array binding signal (z-score) [11]: -0.148
- glycan array binding signal (z-score) (Gal(b1-3)Gal(b1-4)GlcNAc): -0.321
- glycan array binding signal (z-score) [12]: -0.271
- glycan array binding signal (z-score) [13]: -0.332
- glycan array binding signal (z-score) [14]: -0.39
- glycan array binding signal (z-score) [15]: 3.74
- glycan array binding signal (z-score) [16]: 1.64
- glycan array binding signal (z-score) [17]: 3.52
- glycan array binding signal (z-score) (Gal3S(b1-4)GlcNAc6S): -0.163
- glycan array binding signal (z-score) (Gal3S4S(b1-4)GlcNAc): -0.289
- glycan array binding signal (z-score) [18]: -0.387
- glycan array binding signal (z-score) (Glc(a1-6)Glc(a1-6)Glc): -0.295
- glycan array binding signal (z-score) [19]: -0.101
- glycan array binding signal (z-score) [20]: -0.388
- glycan array binding signal (z-score) [21]: -0.29
- glycan array binding signal (z-score) [22]: 3.93
- glycan array binding signal (z-score) [23]: 4
- glycan array binding signal (z-score) [24]: 4.38
- glycan array binding signal (z-score) [25]: 4.07
- glycan array binding signal (z-score) [26]: 4.83
- glycan array binding signal (z-score) [27]: 6.51
- glycan array binding signal (z-score) [28]: 4.21
- glycan array binding signal (z-score) [29]: 3.44
- glycan array binding signal (z-score) [30]: -0.37
- glycan array binding signal (z-score) [31]: -0.389
- glycan array binding signal (z-score) [32]: -0.249
- glycan array binding signal (z-score) [33]: -0.272
- glycan array binding signal (z-score) [34]: -0.269
- glycan array binding signal (z-score) [35]: -0.276
- glycan array binding signal (z-score) [36]: 1.27
- glycan array binding signal (z-score) [37]: -0.387
- glycan array binding signal (z-score) [38]: -0.3
- glycan array binding signal (z-score) [39]: -0.244
- glycan array binding signal (z-score) [40]: 0.883
- glycan array binding signal (z-score) [41]: -0.366
- glycan array binding signal (z-score) [42]: -0.388
